These results are taken from PubChem BioAssay (NCATS).

Inconclusive results are not listed. Activity calls are given as the source filed them. Calls follow the shape of the dose curve; as a rule, active = well fitted cell-killing curve with a large enough effect; inconclusive = small, poorly fitted or top-dose-only effect, or effect the other way; inactive = no such curve, though single readings can be large or run the other way. Where a SMILES comes first, the peptide text is derived from it. [ ]: non-standard residue; d: D form. The star is where a group is joined. Sta = CC(C)C[C@H](N)[C@@H](O)CC(=O)O; Isovaleryl = CC(C)CC(=O)*
Potency is read from the fitted curve at half-maximal effect.

This experiment in a line: Quantitative highthroughput screen to assess conditional lethalithy of SEM cells grown in RPMI1640 with unreated serum (RPMI+s) (AID 1963883). Also: nearly all actives have a fitted effect of over 35% in size. The settings on record: SEM B-ALL cells, CellTiter-Glo viability, 48 h; series mostly up to 45.8 µM; viability: at the top concentration. The source says:
Assay Provider: Jason Cantor Ph.D.
Department of Biochemistry
University of Wisconsin-Madison, Madison, WI, USA
Chemical screening studies have identified drug sensitivities across hundreds of cancer cell lines but most putative therapeutics fail to translate. Discovery and development of drug candidates in models that more accurately reflect nutrient levels in human blood is a major challenge. Here we performed high-throughput screens in conventional versus Human Plasma-Like Medium (HPLM) to identify compounds that were "missed" when screening using the artificial culture condition. Sets of conditional anticancer compounds spanned phases of clinical development and included non-oncology drugs were assessed. […] We also traced conditional phenotypes for several chemotherapeutics to availability of HPLM-specific metabolites and confirmed others for compounds whose reported targets are encoded by nonessential genes. Our findings establish generalizable strategies for exploiting conditional lethality in HPLM to reveal therapeutic candidates and mechanisms of action in cancer cells.
Described herein are the results of each viability screens against three cell lines: NOMO1 (an acute myeloid leukemia cell line); P12-Ichikawa (a T-cell acute lymphoblastic leukemia); and SEM (a B-cell ALL). Each assay was screened using 3 different cell culture media: homemade human plasma-Like medium with 10% dialyzed fetal bovine serum (HPLM+ds); RPMI1640 with 10% untreated FBS and 5mM glucose (RPMI+s); and RPMI1640 with 10% dialyzed fetal bovine serum and 5 mM glucose (RPMI+ds).
PROTOCOL TABLE (as described by Inglese J, Shamu CE and Guy RK. 2007)
SEQUENCE No. (e.g., 1, 2, 3, etc.); […] (e.g., Cells, Incubation, Reagent, etc.); VALUE and DESCRIPTION.
1; Cells; 5 uL; white, solid bottom 1536-well Greiner assay plate.
2; Compounds; 23 nL; Kalypsis pin tool (Wako USA) equipped with a 1536-well pin head to transfer to the assay plates.
3; Incubation; 48 hours; 37C incubation.
4; Reagent; 3 uL; CellTiter Glo (Promega).
5; Incubation; 5 min, room temperature
6; Detection; Luminescence, Viewlux PerkinElmer.
NOTES (numbers refer to Sequence numbers above)
1. Briefly, 5 ul of cell reagent was dispensed using a Multidrop Combi Dispenser. The NOMO1 and SEM cells were plated at 500 cells/well and the P12-Ichikawa line at 1000 cells/well.
2. After seeding the cells, 23 nL of MIPE 4.1 library compounds (in DMSO) were added to each plate using a Kalypsys 1536 Pintool dispenser. Bortezomib at final concentration of […] and DMSO were added to each plate as positive and negative controls respectively. For each screen, MIPE 4.1 compounds were added over an eleven-point concentration range […] in 3-fold dilutions.
3. Each plate was covered with a stainless steel gasketed lid to prevent evaporation and incubated for 48 hour at 37C, 95% relative humidity, and 5% CO2.
4-5. Three microliter CellTilter-GloTM luminescent substrate mix (Promega) reagent was added to the assay plate and incubated at room temperature for 5 min.
6. The luminescence signal was measured using a ViewLux (PerkinElmer) multiplate reader with a 2 second exposure time per plate. Data for each compound were normalized as percent viability such that measurements for DMSO and the empty well controls in each plate were defined as 100% and 0%, respectively.
(ATP-based viability assays read luminescence as a measure of living cells.)
Regarding `Oc1ccc(C=Cc2cc(O)cc(O)c2)cc1`, the Potency is 11800 nM (active). With `O=C(O)C1(Cc2cccc(Nc3nccs3)n2)CCC(Oc2cccc(Cl)c2F)CC1` (stereo not given), the Potency was 3320 nM (active). With `OC[C@H]1O[C@@H](n2cnc3c2NC=NC[C@@H]3O)C[C@H]1O`, the “viability” value is 88.1% (inactive). As for `COc1cc(C[C@@H](CO)[C@H](CO)Cc2ccc(O)c(OC)c2)ccc1O`, the “viability” value is 93.7% (inactive). Still for that read-out and setting: next, `CC(N)C12CC3CC(CC(C3)C1)C2` (stereo not given): 112% (inactive).

For `CC1(C)OC2=C(C(=O)c3ccccc3C2=O)[C@H](NCc2ccccc2)[C@H]1O`, the Potency was 7430 nM (active).

For the compound `NCCCCNCCCN`, the Potency is 13200 nM (active). Regarding `COc1cc(C=CC(=O)CC(=O)C=Cc2ccc(O)c(OC)c2)ccc1O`, the Potency was 17100 nM (active). Take `Fc1ccc(Cl)cc1-c1nc(Nc2ccncc2)c2nccnc2n1`: the “viability” value is 108% (inactive). Turning to `Nc1nc(=O)n([C@H]2CSC(CO)O2)cc1F` (stereo not given in full), the “viability” value was 105% (inactive). On to `N#CCNC(=O)c1ccc(-c2ccnc(Nc3ccc(N4CCOCC4)cc3)n2)cc1`, for which the Potency was 10500 nM (active). With `Cc1nc(N)ncc1-c1nc(N2CCOCC2)c2sc(C(C)(C)O)cc2n1`, the Potency was 33.2 nM (active).

Take `Clc1ccc(-c2nc3sccn3c2C=NOCc2ccc(Cl)c(Cl)c2)cc1`: the “viability” value is 98% (inactive).

`COc1ccc(-c2ccc3cc(C(=O)O)ccc3c2)cc1C12CC3CC(CC(C3)C1)C2`: the “viability” value is 109% (inactive). Take `CC(C)c1cnn2c(NCc3ccccc3)cc(NCCCCCCN)nc12`: the “viability” value is 78.4% (inactive). On the same count and under the same terms, the same measure for `N[C@@H]1CONC1=O`: 93.8% (inactive).

Take `C[C@@H](NC(=O)c1ncnc(N)c1Cl)c1ncc(C(=O)Nc2cc(C(F)(F)F)c(Cl)cn2)s1`: the “viability” value is 102% (inactive). `CC(C)(N)c1ccc(-c2nc3ccccc3nc2-c2ccccc2)cc1`: the Potency was 14.8 nM (active). Same read-out and setting: next, `CC(C)(C)c1[nH]cnc1C=c1[nH]c(=O)c(=Cc2ccccc2)[nH]c1=O`: 6.1 nM (active); `Cc1cc(Nc2ncnc3ccc(-c4ccc(CNCCS(C)(=O)=O)o4)cc23)ccc1Oc1ccn2ncnc2c1`: 93.5 nM (active). On to `COc1cc2nc(N3CCN(C(=O)C4CCCO4)CC3)nc(N)c2cc1OC` (stereo not given), for which the “viability” value is 82.1% (inactive). As to `CC=C1NC(=O)[C@H]2CSSCCC=C[C@H](CC(=O)N[C@H](C(C)C)C(=O)N2)OC(=O)[C@H](C(C)C)NC1=O`, the Potency was 29.6 nM (active).

Turning to `Cc1ccc(C(N)=O)cc1Nc1nccc(-c2cn(C(C)C)c3cnccc23)n1`, the Potency was 3720 nM (active). For the compound `COc1ccc(-c2oc3c(CC=C(C)C)c(O)cc(O)c3c(=O)c2O)cc1`, the “viability” value was 94.3% (inactive). Consider `CO[C@@H]1[C@H](N(C)C(=O)c2ccccc2)C[C@H]2O[C@]1(C)n1c3ccccc3c3c4c(c5c6ccccc6n2c5c31)C(=O)NC4`, for which the Potency was 743 nM (active).

On to `Clc1cc(Cl)cc(CNc2ncncc2-c2ccc3c(c2)OCO3)c1`, for which the Potency was 26400 nM (active). Take `O=C1NC(=O)[C@@H](c2cn3c4c(cccc24)CCC3)[C@H]1c1c[nH]c2ccccc12`: the Potency was 590 nM (active). For the compound `CC(C)(C)[N+]([O-])=Cc1ccc(S(=O)(=O)O)cc1S(=O)(=O)O`, the “viability” value is 100% (inactive). Regarding `CCn1c(-c2nonc2N)nc2cncc(CNC3CCNCC3)c21`, the Potency is 2350 nM (active).

For the compound `CC1(C)CCC[C@@]2(C)[C@@H]1CC[C@@]1(C)OC(=O)C[C@H]21`, the “viability” value is 107% (inactive). As for `CC1(C)CC(=O)c2c(C(F)(F)F)nn(-c3ccc(C(N)=O)c(NC4CCC(OC(=O)CN)CC4)c3)c2C1` (stereo not given), the Potency is 264 nM (active). `COc1cc([C@H]2Oc3cc([C@H]4Oc5cc(O)cc(O)c5C(=O)[C@H]4O)ccc3O[C@H]2CO)ccc1O`: the “viability” value was 102% (inactive). As to `C=CC(=O)Nc1cccc(Oc2nc(Nc3ccc(N4CCN(C)CC4)cc3)ncc2Cl)c1`, the Potency was 833 nM (active). Regarding `c1ccc2c(CCNc3ccc(Nc4ccncc4)cc3)c[nH]c2c1`, the Potency is 372 nM (active). As for `CCC[C@H](N[C@@H](C)C(=O)N1[C@@H]2CCCC[C@H]2C[C@H]1C(=O)O)C(=O)OCC`, the “viability” value was 105% (inactive). On to `CC(C)CC(=O)N[C@H](C(=O)N[C@H](C(=O)N[C@@H](CC(C)C)[C@@H](O)CC(=O)N[C@@H](C)C(=O)N[C@@H](CC(C)C)[C@@H](O)CC(=O)O)C(C)C)C(C)C` (Isovaleryl-VV[Sta]A[Sta]-OH), for which the Potency is 26400 nM (active). Still for that read-out and setting: the same measure for `CC(C)N(C[C@H]1O[C@@H](n2cnc3c(N)ncnc32)[C@H](O)[C@@H]1O)C1CC(CCc2nc3ccc(C(C)(C)C)cc3[nH]2)C1` (stereo not given in full): 1050 nM (active). As to `NC[C@@H]1O[C@@H](O[C@H]2[C@@H](O)[C@H](O[C@@H]3[C@@H](O)[C@@H](N)C[C@H](N)[C@H]3O[C@H]3O[C@H](CN)[C@@H](O)[C@@H](O)[C@H]3N)O[C@H]2CO)[C@H](N)[C@@H](O)[C@@H]1O`, the “viability” value is 107% (inactive). With `COc1cnc(NS(=O)(=O)c2ccc(N)cc2)nc1`, the “viability” value was 96.8% (inactive). Consider `CCN(CC)CC#CCOC(=O)C(O)(c1ccccc1)C1CCCCC1` (stereo not given), for which the “viability” value was 87% (inactive).

One may read the viability as a read-out of living cells in per cent, often relative to untreated cells.
